Hits are enriched below; roughly 9% of the tested compounds scored in any of these assays.
HPGD block: blocks human HPGD enzyme activity | P15428 | purified HPGD, NADH fluorescence kinetic, PGE2 substrate | Potency, µM, inactives show at the highest dose activity change, negative = inhibition, usual class: inhibitors | 150,000 compounds, 4.3% hits; further: potency means the concentration at half of the fitted maximal effect
Target sequence (P15428 whole entry, looked up): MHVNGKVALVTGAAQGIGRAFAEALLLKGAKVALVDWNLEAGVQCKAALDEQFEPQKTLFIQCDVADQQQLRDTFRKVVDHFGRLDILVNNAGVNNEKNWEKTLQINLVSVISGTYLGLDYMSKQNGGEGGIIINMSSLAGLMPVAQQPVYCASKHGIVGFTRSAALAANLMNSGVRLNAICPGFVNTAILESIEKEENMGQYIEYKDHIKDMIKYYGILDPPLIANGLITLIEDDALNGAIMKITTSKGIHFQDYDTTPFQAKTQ
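NADH formation kinetics: reaction with 30 uM PGE2 and 1 mM NAD+ (final), 20 nM enzyme, Tris-HCl pH 8 with Tween 20, after 15 min compound preincubation at room temperature. Fluorescence change, last versus first of five reads.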
IMPase cell inh: cell-permeable inhibitors of inositol monophosphatase (IMPase) | 120,000 tested, under 10 active | CHO-M1 cells, IP1 accumulation, HTRF TR-FRET ratio | AID 901 | P97697 | inhibition (IP1 accumulation), % at 46.1 µM; active means well fitted curve in the direction sought with a large enough effect in the signal ratio, not every such curve was filed as active; inconclusive means small, poorly fitted or top-dose-only effect, or a change in a side signal; inactive means no such curve, though single readings can be large or run the other way; the % refers to the signal ratio;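 further: cells stimulated with carbachol in lithium chloride buffer; plate controls were DMSO basal wells for no effect and reference inhibitor wells for full effect; higher means more IMPase inhibition seen as more IP1 and lower FRET ratio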
Target sequence (P97697 whole entry, looked up): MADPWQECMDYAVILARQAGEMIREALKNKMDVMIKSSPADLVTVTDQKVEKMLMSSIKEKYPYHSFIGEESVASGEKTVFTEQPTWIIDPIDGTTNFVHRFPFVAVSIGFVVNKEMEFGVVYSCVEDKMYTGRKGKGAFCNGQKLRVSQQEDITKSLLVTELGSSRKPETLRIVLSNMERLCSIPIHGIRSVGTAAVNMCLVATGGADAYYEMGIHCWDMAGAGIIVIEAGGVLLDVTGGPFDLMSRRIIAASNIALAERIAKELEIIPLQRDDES
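Seeded CHO-M1 cells were dosed with compound at up to 46 uM, stimulated with carbachol for 30 min, then lysed in IP-One detection reagents. Higher IP1 lowers the TR-FRET signal.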
ALDH1A1 block: inhibitors of human aldehyde dehydrogenase 1A1. P00352. Purified ALDH1A1, NADH fluorescence, propionaldehyde substrate. Potency, µM (doses to about 75.3 µM), for the others: top-dose activity, negative = inhibition, actives largely listed as inhibitors. 220,000 compounds, 7.3% hits;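 further: potency means the concentration at half of the fitted maximal effect; plate controls were no enzyme wells and a reference inhibitor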
Numbers without * were called inactive; ? = inconclusive; . = no result given; [ ] = dose if it differs, or a comment. Unless noted, the call rests on the fitted dose curve; in most records, active means well fitted inhibition curve with a large enough effect (not every such curve was filed as active); inconclusive means small, poorly fitted or top-dose-only effect, or another doubt; inactive means no such curve, though single readings can be large or run the other way. Unless noted, on the % scale 0 is the no-effect control and ±100 the full control effect.

SMILES	HPGD block	IMPase cell inh	ALDH1A1 block
Cc1cc(OC(C)C)c2c(-c3ccccc3)cc(=O)oc2c1	?	2	?
COc1ccc(C(=O)NC(=S)N2CC(C)OC(C)C2)cc1 (stereo not given)	-6%	.	9%
CCCC(=O)Nc1ccc(NC(=O)c2ccco2)cn1	.	2	2%
COc1ccc(NC(=O)N2CCc3nc(-c4ccc(OC)cc4C)c4c(c3C2)CO[C@@H](c2ccccc2)C4)cc1	-6%	.	4µM*
Cc1nn(-c2ccccc2)c2c1C(c1ccco1)C(C#N)=C(N)O2 (stereo not given)	-15%	-1	1µM*
CC1CCN(c2ccc(N3C(=O)C4CCCCC4C3=O)cc2[N+](=O)[O-])CC1 (stereo not given)	-7%	.	-12%
COc1ccc(/C=C/C(=O)OCC(=O)Nc2ccc(OC)c(S(=O)(=O)N3CCCCC3)c2)cc1	-22%	-2	-6%
CCCc1c(C(=O)Nc2cc(C)on2)cnn1-c1ccccc1	.	.	18µM*
O=S(=O)(NC1CCCCC1Sc1ncccn1)c1ccccc1 (stereo not given)	-11%	.	?
Cc1ccccc1Nc1cc(=O)oc2ccccc12	-20%	3	14µM*
COC(=O)c1ccc(N2C(=O)CC(Sc3n[nH]c(C)n3)C2=O)cc1 (stereo not given)	16µM*	-1	0.56µM*
O=C(Nc1ccccc1OC(F)F)c1cc2c(s1)CCC2	-17%	-3	?
Cc1[nH][nH]c(=O)c1C(c1ccc(O)c([N+](=O)[O-])c1)c1c(C)[nH][nH]c1=O	-7%	11	?
CNC(=O)NC(=O)COC(=O)c1ccc(-n2c(C)ccc2C)cc1	.	6	-6%
Cc1ccc(N2C(=O)C3C4C=CC(CNC(=S)Nc5ccc(F)cc5)(O4)C3C2=O)cc1 (stereo not given)	18µM*	.	0.4µM*
CCOC(=O)c1c(NC(=O)CS(=O)(=O)c2cn(CC)c3ccccc23)sc2c1CCCCC2	-10%	.	10µM*
O=C1C(Nc2ccccc2)=CC(c2ccc(Br)cc2)N1c1ccccc1 (stereo not given)	.	5	.
CCN=c1scc(C)n1/N=C/c1ccsc1	-13%	4	0%
O=c1oc2ccccc2c2oc3cc(O)c(O)cc3c12	?	.	-5%
COc1cc(CCC(=O)Oc2ccc(C(C)=O)cc2)cc(OC)c1OC	-9%	2	0%
NC1(C(=O)O)CC(C(=O)O)C1 (stereo not given)	-2%	1	6%
CCn1c(CNC(=O)c2cccs2)nnc1SCC(=O)NCCc1ccccc1	-16%	-3	7%
COc1cc2c(C(=O)N3CCN(C)CC3)c(C)n(-c3ccccc3)c2cc1Br	-26%	-1	?
O=C(NN=C(Cc1ccccc1)Cc1ccccc1)C1CC1	.	.	4%
Cc1ccc(CSc2nnc(C)c(=O)[nH]2)cc1	.	.	11%
SMILES	HPGD block	IMPase cell inh	ALDH1A1 block
COc1ccccc1NC(=S)NCCSc1ccc(Cl)cc1	-10%	13	0%
Cc1ccn2c(C(=O)NN=C3CCN(C)CC3)c(C)nc2c1	.	.	2.2µM*
CCC1CC(CSc2ncn[nH]2)OC1=O (stereo not given)	-4%	-20	1%
O=C(NCC1CCCO1)c1ccc(N2CCCCC2)nc1 (stereo not given)	14µM*	-3[1.84 µM]	?
CCc1nc2sc3c(=O)n(N)cnc3c2c2c1COC(C)(C)C2	-10%	-1	12%
CCCCCCCCCCCCCC(=O)N[C@@H](C)[C@H](O)c1ccccc1	-11%	.	0%
O=C(Nc1ccc2nc(-c3ccc(Br)o3)[nH]c2c1)c1ccco1	-20%	6	-9%
O=c1c2ccccc2ncn1-c1ccccc1C(F)(F)F	.	.	2%
COc1ccc(S(=O)(=O)N2CCC(C(=O)NCCC3=CCCCC3)CC2)cc1OC	-7%	4	-7%
Cc1ccccc1NC(=O)c1csc2c1CCCC2	16µM*	-5	?
Cn1c(-c2cccc3ccccc23)n[nH]c1=S	-24%	.	-6%
Nc1nonc1C(=O)N/N=C/c1cccc([N+](=O)[O-])c1	-10%	.	-9%
COC(=O)c1cc(C(=O)c2ccccc2)n2c(=O)/c(=C\N(C)C)sc12	.	.	3.2µM*
CC(=O)Nc1ccc(S(=O)(=O)Nc2nc3ccccc3s2)cc1	-19%	9	-6%
CCCCN(C(=O)CSc1nnc(-c2ccccc2OC)n1C)c1c(N)n(Cc2ccccc2)c(=O)[nH]c1=O	-9%	.	0%
Cc1cc(Cl)ccc1Oc1nccc(N(C)C)c1C#N	-19%	12	9%
Cc1cc(=O)[nH]c(N/N=C/c2c(C)nn(-c3ccc(F)cc3)c2Cl)n1	.	.	6.3µM*
CC(=O)Oc1ccc(N2C(=O)CCC2=O)cc1	-10%	-9	-4%
Cc1ccccc1C(=O)c1cccn1CC(=O)NCC1CCCO1 (stereo not given)	.	?	-3%
O=C(O)c1cccc(SSc2cccc(C(=O)O)c2)c1	4.5µM*	.	-11%[13.5 µM]
C[N+]1(CCC(=O)c2ccccc2)CCCCC1	32µM*	.	1.3µM*
Cc1[nH]nc(SCC(=O)N2CCC(C)CC2)c1[N+](=O)[O-]	6.3µM*	6	10µM*
CN1CCN(c2ccc([N+](=O)[O-])cc2C(=O)c2ccc(Br)cc2)CC1	-12%	13	28µM*
Nc1nc(SCC(=O)Nc2ccc(Cl)c(S(=O)(=O)N3CCOCC3)c2)n[nH]1	.	.	9%
C=CCOC(=O)C(C(C)=O)C(NC(=O)OC)c1ccc(Cl)cc1 (stereo not given)	.	.	11%[13.5 µM]
SMILES	HPGD block	IMPase cell inh	ALDH1A1 block
CN(C)C(=S)Nc1nc2ccccc2s1	.	.	7.9µM*
O=c1cc(O)nc(-c2ccc(Cl)cc2)s1	.	.	16µM*
CC(=O)Nc1ccc(N2S(=O)(=O)c3ccccc3S2(=O)=O)cc1	?	8	-15%
CC(C)(C)n1nc2c(c1NC(=O)Cc1ccccc1)CS(=O)(=O)C2	.	.	6%
CCOc1ccc(Br)cc1S(=O)(=O)Nc1ccc(C(=O)Nc2ccccc2OC)cc1	-29%	.	16µM*
CCn1c(SCC(=O)N2CCN(c3ccccc3F)CC2)nnc1-c1ccoc1C	-17%	2	?
O=C(Nc1ccc2c(c1)OCCO2)c1cccs1	20µM*	5	?
COCCNc1ncncc1-c1c(C)noc1C	.	.	6%

From PubChem BioAssay
